D2 PAM-1: HTS Assay for Positive Allosteric Modulators of the Human D2 Dopamine Receptor: Primary Screen for Potentiators; HEK293 T-REx D2, calcium flux, EC20 dopamine potentiation; potentiation, % at 10 µM; hit rate 0.34% among 340,000; AID 485347, 2010;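 active = potentiation over 3 SD above the plate norm, cut at about 30% in these data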; note: 0% is about no effect
Target sequence (P14416 whole entry, looked up): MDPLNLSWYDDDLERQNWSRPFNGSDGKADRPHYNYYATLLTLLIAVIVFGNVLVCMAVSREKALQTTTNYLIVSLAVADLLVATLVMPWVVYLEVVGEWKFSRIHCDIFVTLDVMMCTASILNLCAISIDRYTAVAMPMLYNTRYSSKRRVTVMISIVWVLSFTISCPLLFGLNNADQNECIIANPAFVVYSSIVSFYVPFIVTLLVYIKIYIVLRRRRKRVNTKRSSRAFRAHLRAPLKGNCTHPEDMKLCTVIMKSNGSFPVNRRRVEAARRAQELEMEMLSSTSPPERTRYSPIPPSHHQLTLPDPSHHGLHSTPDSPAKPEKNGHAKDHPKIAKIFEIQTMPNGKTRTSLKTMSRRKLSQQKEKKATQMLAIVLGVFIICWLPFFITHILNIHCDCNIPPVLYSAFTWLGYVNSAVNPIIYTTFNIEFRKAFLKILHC
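Tetracycline-induced Hek293 Trex D2 cells, force-coupled to calcium, loaded with no-wash calcium dye. Compound added with 180 s kinetic read for agonism, then EC20 dopamine and a further 180 s read for potentiation.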
D2 antagonist: HTS Assay for Allosteric Antagonists of the Human D2 Dopamine Receptor: Primary Screen for Antagonists. D(2) dopamine receptor (Homo sapiens), P14416. HEK293 TREx D2 cells, calcium flux, dopamine EC80. inhibition, % at 10 µM. hit rate 2% among 340,000; in the data active = inhibition above about 30%; inactive = below that, where a call was filed; note: 0% is about no effect
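Overnight-induced (tetracycline, 30 C) HEK293 T-REx cells carrying force-coupled D2 receive a no-wash calcium dye, then compound, then EC80 dopamine at 180 s; signals are read kinetically throughout.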
D2 ag-1: Beta-Arrestin HTS for Positive Allosteric Modulators of the Human D2 Dopamine Receptor: Agonists; D(2) dopamine receptor (Homo sapiens), P14416; hit rate 0.084% among 360,000; activation, % (no concentration beside the values); DiscoveRx PathHunter D2 beta-arrestin, luminescence, 90 min; 100% = 57 uM dopamine signal; AID 624465, 2012; in the data active = activation above about 40%; inconclusive = between about 15% and that limit
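Agonist mode: compounds alone added to overnight-plated D2 PathHunter cells for 90 min at 37 C, with 57 uM final dopamine (EC100) defining full response. Beta-arrestin recruitment detected by chemiluminescent reagent, read after 1 h at ambient temperature.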
D2 PAM-2: Beta-Arrestin HTS for Positive Allosteric Modulators of the Human D2 Dopamine Receptor: Potentiators. DiscoveRx D2 beta-arrestin cells, luminescence, 90 min; 100% = 57 uM dopamine signal. potentiation, % (test concentration not listed). hit rate 0.23% among 360,000. D(2) dopamine receptor (Homo sapiens), P14416; in the data active = potentiation above about 50%; inconclusive = mostly about 30% to 49%
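PathHunter D2 cells, attached overnight at 37 deg C, received compound in DMSO plus dopamine at EC20 (50 nM final) for 90 min at 37 deg C. Beta-arrestin recruitment was read as luminescence after 1 h with detection reagent at ambient temperature.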
D2 ag-2: HTS Assay for Allosteric Agonists of the Human D2 Dopamine Receptor: Primary Screen for Agonists. hit rate 0.53% among 340,000. D(2) dopamine receptor (Homo sapiens), P14416. activation, % at 2 µM. HEK293 T-REx D2 cells, calcium flux agonist mode;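 active = activation over 3 SD above normal in the single-dose calcium agonist read, cut at about 30% in these data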; note: 0% is about no effect
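Agonism is scored from calcium flux in a force-coupled, inducible HEK293 cell line expressing D2, read kinetically for 180 s after compound addition against dopamine controls.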
* hit, by the source's call; ? = inconclusive; nt = not tested or not shown. Hits are enriched below; roughly 2.4% of the tested compounds scored in any of these assays.

SMILES	D2 PAM-1	D2 antagonist	D2 ag-1	D2 PAM-2	D2 ag-2
CCc1nn(Cc2c(C)cc(C)cc2C)c(=O)c2cc3cc(C)ccc3n12	7.1	nt	nt	nt	-0.6
Cc1c(C)n(Cc2ccc(F)cc2)c2ccc(C(=O)N3CCN(c4ccc(F)cc4)CC3)cc12	-2.7	nt	nt	nt	nt
COc1ccc(F)c(CN2CCN(CCc3ccccc3)C(CCO)C2)c1 (stereo not drawn)	-4.7	-9.7	2.0	-12.2	0.9
CCN(CC(=O)Nc1cc(Cl)ccc1C)C(=O)C1CC1	7.0	55.7*	-0.8	-3.0	0.2
O=[N+]([O-])c1c(Nc2ccc(O)cc2)cc(Cl)c2nonc12	-3.8	37.5*	-0.2	-67.9	6.8
CC(=O)N1CCc2cc(C(=O)CN3CCN(c4cccc(Cl)c4)CC3)ccc21	-15.9	73.0*	9.7	-12.9	53.5*
C/C(=N\NC(=O)c1nnn(-c2nonc2N)c1CN1CCCCC1)c1ccccc1O	-3.7	30.1*	-5.6	-6.5	-0.2
COc1ccc(Cl)cc1C(=O)NNC(=O)COC(=O)CCN=C1NS(=O)(=O)c2ccccc21	-0.9	30.4*	-20.2	-52.6	-0.5
CS(=O)(=O)N1CCN(c2ccc(NC(=S)NC(=O)c3ccccc3[N+](=O)[O-])cc2)CC1	-14.4	32.9*	3.0	-13.2	-0.3
CCCNC(=O)C(=O)NCC(c1ccc2c(c1)OCO2)N1CCOCC1 (stereo not drawn)	nt	nt	nt	nt	0.9
COc1ccc(-c2cc3ccccc3oc2=O)cc1NC(=O)c1ccc(Br)o1	-8.2	-5.9	-6.5	-14.5	1.1
CCN1CCN(S(=O)(=O)c2ccc(Cl)c(C(=O)NC3CCCC3)c2)CC1	-6.9	46.6*	3.2	-5.5	-0.4
Cc1cc(=O)oc2c(C)c(OCC(=O)N3CCN(c4cccc(Cl)c4)CC3)ccc12	-4.6	-5.6	0.9	-7.2	0.0
O=C1C=C(c2cccc3c2sc2ccccc23)C[C@@H](c2ccc(Cl)cc2)C1	33.5*	10.8	-3.2	-3.9	-0.6
COc1ccc(NC(=O)N2CCN(S(C)(=O)=O)CC2)cc1	12.2	34.1*	-0.8	-4.4	1.6
CN(CC(=O)Nc1ccc(Cl)cc1)CC(=O)N1CCc2ccccc21	nt	nt	0.7	3.7	nt
O=C(COc1coc(CN2CCN(c3ccccc3F)CC2)cc1=O)Nc1ccccc1	nt	nt	-2.6	0.2	nt
Cc1ccc(C(c2sc3nc(C)nn3c2O)N2CCN(C(=O)c3ccco3)CC2)cc1 (stereo not drawn)	3.0	2.0	0.2	0.4	-0.3
CCCn1c(C(C)Nc2nc(-c3cc(Cl)c(N)c(Cl)c3)cs2)nc2cc(Cl)c(N3CCCCC3)cc21 (stereo not drawn)	2.1	25.3	0.3	-16.9	23.1
COc1ccc(-c2cn[nH]c2-c2ccc(OCc3ccc([N+](=O)[O-])cc3)cc2O)cc1	nt	nt	11.9	52.3*	nt
Cc1ccc(S(=O)(=O)N(C)C)cc1NC(=S)NCCc1ccccn1	-26.4	34.1*	0.9	-18.9	0.2
CC(C)(C)OC(=O)CNC(=O)c1[nH]cnc1C(=O)NC(c1ccccc1)c1ccccc1	-24.7	-20.8	-0.5	-4.0	48.2*
Cc1c(Cl)cccc1NC(=O)CC(c1cccs1)N1Cc2ccccc2C1=O (stereo not drawn)	-15.7	nt	nt	nt	-0.7
CC(OC(=O)c1cccs1)C(=O)NC1CC1 (stereo not drawn)	0.1	8.3	2.7	0.3	0.7
Cn1c(=O)c2sccc2n2c(CCCC(=O)NCc3cccnc3)nnc12	12.1	6.5	-5.3	-4.7	0.1
SMILES	D2 PAM-1	D2 antagonist	D2 ag-1	D2 PAM-2	D2 ag-2
CCOC(=O)CCC(=O)NCc1ccc2c(c1)cc(C)n2C	-5.2	-7.9	-0.4	1.6	0.4
Cc1cccc(N2CCN(C(=O)COc3ccc4c(C)cc(=O)oc4c3C)CC2)c1C	39.2*	-7.9	0.9	-7.7	-0.3
Cc1cc2nc(CCN(C(=S)NCC(C)C)C3CCCC3)[nH]c2cc1C	-13.0	13.1	0.6	-23.8	0.5
COc1ccccc1N1CCN(Cc2nc(N)nc(Nc3ccccc3)n2)CC1	-23.7	34.0*	0.1	-14.1	8.1
O=C(O)COc1ccc2occ(C(=O)c3ccccc3)c2c1	6.9	37.5*	-4.6	-2.3	-2.1
COc1cc(F)ccc1-c1csc(C(C)(NC(C)=O)c2ccccc2)n1 (stereo not drawn)	nt	nt	-2.2	1.6	nt
COc1ccc(C(CNC(=O)c2cc3c(s2)CCC(C)C3)N2CCCC2)cc1 (stereo not drawn)	-25.1	71.6*	-1.2	-8.0	0.0
O=C(CCCN1CCC(O)(c2cccc(C(F)(F)F)c2)CC1)c1ccc(F)cc1	16.5	9.4	-4.0	-34.0	0.9
COc1ccc(NC2=NCC(=O)N2c2ccccc2F)cc1	7.5	36.6*	-3.5	-0.9	-0.6
O=C(CN1CCN(c2ccccc2O)CC1)Nc1ccc2c(c1)CCC2	-23.2	66.8*	-0.1	-16.1	-0.8
Cc1cccc(NCc2ccc(N(C)C)cc2)n1	32.7*	-16.4	0.8	-6.2	-0.5
Cc1ncc(CN2CCC(CO)(CCc3ccccc3)CC2)s1	-37.5	81.1*	-2.8	-22.8	0.7
COc1ccc(CCNC2CCc3ccccc3C2)cc1 (stereo not drawn)	-12.1	81.0*	-4.8	-69.0	-0.6
Oc1ccccc1Cn1c(-c2ccccc2O)nc2ccccc21	7.6	33.6*	2.5	9.1	0.4
COc1ccc(C2CC(c3cc(Br)ccc3F)n3nnnc3N2)cc1 (stereo not drawn)	33.5*	12.4	0.1	18.6	-0.3
CC(C)n1nc(C(=O)Nc2cccc(S(=O)(=O)NCc3ccco3)c2)c2ccccc2c1=O	8.6	2.6	3.5	-8.9	-1.3
Cn1cc(CNCCCn2ncc3ccccc32)c(-c2ccccc2F)n1	-20.3	37.2*	-3.8	-27.1	1.0
CCOC(=O)CNC(=O)c1sc(NC(=O)/C=C/c2ccccc2)nc1C	-12.0	33.8*	-0.3	-3.7	-0.4

Assay outcomes as filed in PubChem.
